Test results taken from paper PMC7862700, “An all-to-all approach to the identification of sequence-specific readers for epigenetic DNA modifications on cytosine”.

Legend:
Test in all cases: DAPPL (digital affinity profiling via proximity ligation, sequencing); 10 mM Tris-HCl pH 7.5, 50 mM NaCl, 1 mM DTT, 4% glycerol, room temperature, 30 min; GST-TFs on glutathione beads, 16-mer random dsDNA library, 0.1% formaldehyde crosslink after washing; high values mean tight binding
[1] = molecular target: T1, FEV (Homo sapiens, UniProt Q99581 1-238); details: protein: recombinant; tags: N-terminal GST; dsDNA, one strand shown
T1 sequence: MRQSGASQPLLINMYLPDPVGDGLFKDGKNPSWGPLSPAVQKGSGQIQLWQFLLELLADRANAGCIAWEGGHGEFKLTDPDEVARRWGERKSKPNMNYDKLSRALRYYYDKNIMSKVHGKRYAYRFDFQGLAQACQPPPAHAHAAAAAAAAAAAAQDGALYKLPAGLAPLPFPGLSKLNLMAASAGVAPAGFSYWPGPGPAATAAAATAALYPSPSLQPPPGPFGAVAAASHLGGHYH
Procedure, shortened: (§1)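 After expression in yeast as GST fusions, human transcription factors were bound to glutathione beads, DNA-barcoded and mixed with a tag-only sample. The pools were incubated with 200 nmole of a 16-mer random double-stranded DNA library in Tris/NaCl/DTT/glycerol buffer (30 min, room temperature), washed and crosslinked with 0.1% formaldehyde. Proximity ligation with BsaI/T4 ligase ran for 1 h at 37 °C, before PCR amplification and sequencing on an Illumina NextSeq500. Binding signal is a hexamer's read frequency for a factor divided by its frequency for the tag-only sample.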

[2] = molecular target: ETV5 (Homo sapiens, UniProt P41161 1-510); details: protein: recombinant; tags: N-terminal GST; dsDNA, one strand shown
Procedure, shortened: as §1

[3] = molecular target: HSF1 (Homo sapiens, UniProt Q00613 1-529); details: protein: recombinant; tags: N-terminal GST; chain copies: 3; dsDNA, one strand shown
Procedure, shortened: as §1

[4] = molecular target: T2, SPIC (Homo sapiens, UniProt Q8N5J4 1-248); details: protein: recombinant; tags: N-terminal GST; dsDNA, one strand shown
T2 sequence: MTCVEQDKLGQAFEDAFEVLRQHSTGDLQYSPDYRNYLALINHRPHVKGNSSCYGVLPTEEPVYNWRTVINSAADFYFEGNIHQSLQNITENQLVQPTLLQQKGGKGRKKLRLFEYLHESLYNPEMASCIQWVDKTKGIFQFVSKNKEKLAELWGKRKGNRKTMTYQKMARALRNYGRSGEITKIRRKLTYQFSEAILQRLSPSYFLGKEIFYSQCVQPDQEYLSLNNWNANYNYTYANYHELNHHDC
Procedure, shortened: as §1

[5] = molecular target: ELF4 (Homo sapiens, UniProt Q99607 1-663); details: protein: recombinant; tags: N-terminal GST; dsDNA, one strand shown
Procedure, shortened: as §1

[6] = molecular target: T3, ELK4 (Homo sapiens, UniProt P28324-2 1-405); details: protein: recombinant; tags: N-terminal GST; dsDNA, one strand shown
T3 sequence: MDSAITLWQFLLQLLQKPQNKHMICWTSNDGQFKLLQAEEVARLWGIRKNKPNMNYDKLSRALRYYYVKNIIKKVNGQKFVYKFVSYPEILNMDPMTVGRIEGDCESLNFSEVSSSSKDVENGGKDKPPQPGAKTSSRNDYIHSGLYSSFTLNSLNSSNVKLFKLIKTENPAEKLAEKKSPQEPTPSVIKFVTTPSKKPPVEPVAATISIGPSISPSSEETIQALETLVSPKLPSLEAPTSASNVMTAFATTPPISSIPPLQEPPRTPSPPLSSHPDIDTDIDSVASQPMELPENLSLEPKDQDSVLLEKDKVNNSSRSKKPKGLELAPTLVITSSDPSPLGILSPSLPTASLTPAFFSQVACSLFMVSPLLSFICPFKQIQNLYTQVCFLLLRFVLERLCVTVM
Procedure, shortened: as §1

[7] = molecular target: T4, ETV2 (Homo sapiens, UniProt O00321 1-342); details: protein: recombinant; tags: N-terminal GST; dsDNA, one strand shown
T4 sequence: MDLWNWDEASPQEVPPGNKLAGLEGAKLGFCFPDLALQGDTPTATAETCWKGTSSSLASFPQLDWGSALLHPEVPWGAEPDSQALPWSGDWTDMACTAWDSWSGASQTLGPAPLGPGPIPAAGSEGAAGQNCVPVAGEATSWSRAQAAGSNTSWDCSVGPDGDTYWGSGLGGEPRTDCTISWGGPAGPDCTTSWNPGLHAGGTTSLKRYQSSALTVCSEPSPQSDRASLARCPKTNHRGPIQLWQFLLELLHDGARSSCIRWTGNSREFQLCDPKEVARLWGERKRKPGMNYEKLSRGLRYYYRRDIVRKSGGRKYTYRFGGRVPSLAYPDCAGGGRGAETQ
Procedure, shortened: as §1

[8] = molecular target: T5, ELF3 (Homo sapiens, UniProt P78545 1-371); details: protein: recombinant; tags: N-terminal GST; dsDNA, one strand shown
T5 sequence: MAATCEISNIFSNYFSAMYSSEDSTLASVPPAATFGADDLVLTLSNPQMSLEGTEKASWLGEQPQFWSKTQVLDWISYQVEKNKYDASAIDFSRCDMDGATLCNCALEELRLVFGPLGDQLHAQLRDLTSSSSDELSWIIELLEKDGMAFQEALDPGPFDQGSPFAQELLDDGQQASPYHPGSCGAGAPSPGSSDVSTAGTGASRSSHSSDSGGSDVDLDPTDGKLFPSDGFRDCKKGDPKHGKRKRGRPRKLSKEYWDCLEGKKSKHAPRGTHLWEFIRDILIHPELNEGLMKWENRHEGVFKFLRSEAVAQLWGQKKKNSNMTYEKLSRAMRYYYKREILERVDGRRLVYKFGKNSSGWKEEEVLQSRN
Procedure, shortened: as §1

[9] = molecular target: CRX (Homo sapiens, UniProt O43186 1-299); details: protein: recombinant; tags: N-terminal GST; dsDNA, one strand shown
Procedure, shortened: as §1

[10] = molecular target: ETV1 (Homo sapiens, UniProt P50549 1-477); details: protein: recombinant; tags: N-terminal GST; dsDNA, one strand shown
Procedure, shortened: as §1

[11] = molecular target: T6, ERF (Homo sapiens, UniProt P50548 1-548); details: protein: recombinant; tags: N-terminal GST; dsDNA, one strand shown
T6 sequence: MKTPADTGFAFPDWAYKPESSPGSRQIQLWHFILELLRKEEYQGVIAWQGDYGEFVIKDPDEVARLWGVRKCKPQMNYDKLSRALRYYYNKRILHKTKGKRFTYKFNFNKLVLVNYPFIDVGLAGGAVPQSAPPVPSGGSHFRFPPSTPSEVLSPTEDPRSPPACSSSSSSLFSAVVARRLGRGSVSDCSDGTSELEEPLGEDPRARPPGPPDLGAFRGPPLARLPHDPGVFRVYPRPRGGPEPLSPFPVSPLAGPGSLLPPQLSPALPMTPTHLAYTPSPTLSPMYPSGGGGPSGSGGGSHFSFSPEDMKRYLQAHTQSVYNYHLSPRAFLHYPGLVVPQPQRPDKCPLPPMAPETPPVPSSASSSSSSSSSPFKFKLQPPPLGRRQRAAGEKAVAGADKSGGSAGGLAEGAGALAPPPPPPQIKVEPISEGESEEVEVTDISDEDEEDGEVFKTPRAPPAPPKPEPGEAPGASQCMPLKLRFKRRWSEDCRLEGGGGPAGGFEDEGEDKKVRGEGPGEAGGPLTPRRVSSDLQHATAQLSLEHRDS
Procedure, shortened: as §1

[12] = molecular target: T7, ETV3L (Homo sapiens, UniProt Q6ZN32 1-361); details: protein: recombinant; tags: N-terminal GST; dsDNA, one strand shown
T7 sequence: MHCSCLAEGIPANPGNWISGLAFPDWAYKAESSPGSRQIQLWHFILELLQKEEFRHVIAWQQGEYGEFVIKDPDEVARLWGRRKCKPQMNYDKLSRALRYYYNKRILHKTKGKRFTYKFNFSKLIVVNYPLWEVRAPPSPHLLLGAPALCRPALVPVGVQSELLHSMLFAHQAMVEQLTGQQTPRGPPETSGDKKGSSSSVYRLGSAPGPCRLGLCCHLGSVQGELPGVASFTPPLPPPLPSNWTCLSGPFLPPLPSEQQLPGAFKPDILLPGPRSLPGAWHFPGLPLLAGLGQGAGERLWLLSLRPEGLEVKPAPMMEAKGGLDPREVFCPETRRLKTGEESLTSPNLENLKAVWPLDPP
Procedure, shortened: as §1

[13] = molecular target: T8, ETS2 (Homo sapiens, UniProt P15036 1-469); details: protein: recombinant; tags: N-terminal GST; dsDNA, one strand shown
T8 sequence: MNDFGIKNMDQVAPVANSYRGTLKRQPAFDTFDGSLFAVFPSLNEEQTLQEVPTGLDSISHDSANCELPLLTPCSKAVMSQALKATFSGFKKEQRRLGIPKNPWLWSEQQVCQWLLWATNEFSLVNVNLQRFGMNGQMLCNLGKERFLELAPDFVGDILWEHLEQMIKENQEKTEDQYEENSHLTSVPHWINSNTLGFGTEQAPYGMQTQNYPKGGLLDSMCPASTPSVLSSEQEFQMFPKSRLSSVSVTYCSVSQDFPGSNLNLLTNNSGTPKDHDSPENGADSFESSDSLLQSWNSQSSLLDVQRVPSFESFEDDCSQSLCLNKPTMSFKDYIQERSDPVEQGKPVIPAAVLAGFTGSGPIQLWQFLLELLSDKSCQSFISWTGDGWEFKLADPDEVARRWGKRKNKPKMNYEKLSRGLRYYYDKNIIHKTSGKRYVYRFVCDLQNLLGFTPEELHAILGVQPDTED
Procedure, shortened: as §1

[14] = molecular target: T9, SPDEF (Homo sapiens, UniProt O95238 1-335); details: protein: recombinant; tags: N-terminal GST; dsDNA, one strand shown
T9 sequence: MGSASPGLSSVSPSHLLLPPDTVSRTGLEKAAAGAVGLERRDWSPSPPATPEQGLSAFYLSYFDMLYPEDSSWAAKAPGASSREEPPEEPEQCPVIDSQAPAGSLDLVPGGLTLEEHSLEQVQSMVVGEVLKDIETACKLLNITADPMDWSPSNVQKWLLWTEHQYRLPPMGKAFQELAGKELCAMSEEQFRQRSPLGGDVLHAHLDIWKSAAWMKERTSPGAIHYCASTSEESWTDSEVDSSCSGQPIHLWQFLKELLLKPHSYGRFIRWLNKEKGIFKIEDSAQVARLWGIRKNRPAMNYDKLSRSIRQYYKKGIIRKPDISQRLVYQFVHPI
Procedure, shortened: as §1

[15] = molecular target: T10, ETV7 (Homo sapiens, UniProt Q9Y603 1-341); details: protein: recombinant; tags: N-terminal GST; dsDNA, one strand shown
T10 sequence: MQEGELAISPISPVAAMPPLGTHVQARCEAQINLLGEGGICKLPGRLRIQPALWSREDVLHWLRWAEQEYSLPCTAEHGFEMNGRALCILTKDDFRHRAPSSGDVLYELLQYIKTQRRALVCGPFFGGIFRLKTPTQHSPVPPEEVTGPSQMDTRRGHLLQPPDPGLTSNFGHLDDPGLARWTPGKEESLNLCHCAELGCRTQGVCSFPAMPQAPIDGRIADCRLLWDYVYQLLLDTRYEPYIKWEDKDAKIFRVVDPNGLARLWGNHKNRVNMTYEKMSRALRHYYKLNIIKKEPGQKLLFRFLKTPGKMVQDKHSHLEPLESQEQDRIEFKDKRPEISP
Procedure, shortened: as §1

[16] = molecular target: T11, ELF5 (Homo sapiens, UniProt Q9UKW6-2 1-255); details: protein: recombinant; tags: N-terminal GST; dsDNA, one strand shown
T11 sequence: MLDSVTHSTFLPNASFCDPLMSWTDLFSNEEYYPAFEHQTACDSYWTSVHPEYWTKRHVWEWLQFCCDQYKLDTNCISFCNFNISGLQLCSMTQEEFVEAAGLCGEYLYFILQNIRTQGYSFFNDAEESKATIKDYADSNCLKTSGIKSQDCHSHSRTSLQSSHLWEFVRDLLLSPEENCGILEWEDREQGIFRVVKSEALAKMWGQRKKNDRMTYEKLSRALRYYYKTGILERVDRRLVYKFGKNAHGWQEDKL
Procedure, shortened: as §1

[17] = molecular target: T12, ETV3 (Homo sapiens, UniProt P41162-2 1-143); details: protein: recombinant; tags: N-terminal GST; dsDNA, one strand shown
T12 sequence: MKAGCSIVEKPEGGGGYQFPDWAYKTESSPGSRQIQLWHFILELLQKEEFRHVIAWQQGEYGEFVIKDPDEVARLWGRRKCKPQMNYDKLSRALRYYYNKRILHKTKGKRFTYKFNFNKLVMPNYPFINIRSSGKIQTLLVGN
Procedure, shortened: as §1

[18] = molecular target: ETV6 (Homo sapiens, UniProt P41212 1-452); details: protein: recombinant; tags: N-terminal GST; dsDNA, one strand shown
Procedure, shortened: as §1

Sequence of ETV1 (P50549 whole entry): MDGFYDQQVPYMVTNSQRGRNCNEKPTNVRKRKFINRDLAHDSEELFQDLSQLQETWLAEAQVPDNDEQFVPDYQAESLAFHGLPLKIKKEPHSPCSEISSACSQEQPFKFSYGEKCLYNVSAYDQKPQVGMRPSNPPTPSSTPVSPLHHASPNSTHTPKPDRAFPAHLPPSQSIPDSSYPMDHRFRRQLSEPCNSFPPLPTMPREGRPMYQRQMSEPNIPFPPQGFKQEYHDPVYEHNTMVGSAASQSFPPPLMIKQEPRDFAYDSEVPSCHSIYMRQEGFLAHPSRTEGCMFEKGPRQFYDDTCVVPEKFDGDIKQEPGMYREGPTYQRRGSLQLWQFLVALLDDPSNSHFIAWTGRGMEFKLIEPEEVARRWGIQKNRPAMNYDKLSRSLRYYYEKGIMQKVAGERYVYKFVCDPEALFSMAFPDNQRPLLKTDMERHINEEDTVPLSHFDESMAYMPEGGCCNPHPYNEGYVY
Sequence of HSF1 (Q00613 whole entry): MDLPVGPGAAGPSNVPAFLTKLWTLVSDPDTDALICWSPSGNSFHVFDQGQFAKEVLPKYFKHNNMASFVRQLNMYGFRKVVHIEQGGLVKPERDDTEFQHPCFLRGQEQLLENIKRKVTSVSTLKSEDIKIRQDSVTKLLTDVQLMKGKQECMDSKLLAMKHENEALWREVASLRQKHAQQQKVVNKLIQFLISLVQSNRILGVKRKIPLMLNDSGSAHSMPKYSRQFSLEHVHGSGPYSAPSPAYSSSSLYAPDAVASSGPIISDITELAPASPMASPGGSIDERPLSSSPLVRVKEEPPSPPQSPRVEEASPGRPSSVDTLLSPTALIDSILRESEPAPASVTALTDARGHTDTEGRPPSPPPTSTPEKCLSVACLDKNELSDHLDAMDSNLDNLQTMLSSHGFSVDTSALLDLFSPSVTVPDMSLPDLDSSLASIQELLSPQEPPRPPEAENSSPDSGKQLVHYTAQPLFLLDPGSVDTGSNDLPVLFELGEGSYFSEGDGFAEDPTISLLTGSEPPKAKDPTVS
Sequence of ETV6 (P41212 whole entry): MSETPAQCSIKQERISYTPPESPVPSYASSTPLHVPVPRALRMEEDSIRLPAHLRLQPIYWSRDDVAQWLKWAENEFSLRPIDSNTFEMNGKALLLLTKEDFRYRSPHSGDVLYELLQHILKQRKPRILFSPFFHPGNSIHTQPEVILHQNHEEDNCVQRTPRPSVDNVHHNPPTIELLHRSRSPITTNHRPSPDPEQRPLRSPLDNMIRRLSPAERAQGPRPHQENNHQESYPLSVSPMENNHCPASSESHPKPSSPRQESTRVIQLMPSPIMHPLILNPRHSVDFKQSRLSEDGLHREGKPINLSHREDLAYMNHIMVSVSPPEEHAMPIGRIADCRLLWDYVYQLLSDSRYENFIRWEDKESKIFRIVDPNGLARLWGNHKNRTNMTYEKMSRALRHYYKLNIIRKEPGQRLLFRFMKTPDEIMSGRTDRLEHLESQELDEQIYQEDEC
Sequence of ETV5 (P41161 whole entry): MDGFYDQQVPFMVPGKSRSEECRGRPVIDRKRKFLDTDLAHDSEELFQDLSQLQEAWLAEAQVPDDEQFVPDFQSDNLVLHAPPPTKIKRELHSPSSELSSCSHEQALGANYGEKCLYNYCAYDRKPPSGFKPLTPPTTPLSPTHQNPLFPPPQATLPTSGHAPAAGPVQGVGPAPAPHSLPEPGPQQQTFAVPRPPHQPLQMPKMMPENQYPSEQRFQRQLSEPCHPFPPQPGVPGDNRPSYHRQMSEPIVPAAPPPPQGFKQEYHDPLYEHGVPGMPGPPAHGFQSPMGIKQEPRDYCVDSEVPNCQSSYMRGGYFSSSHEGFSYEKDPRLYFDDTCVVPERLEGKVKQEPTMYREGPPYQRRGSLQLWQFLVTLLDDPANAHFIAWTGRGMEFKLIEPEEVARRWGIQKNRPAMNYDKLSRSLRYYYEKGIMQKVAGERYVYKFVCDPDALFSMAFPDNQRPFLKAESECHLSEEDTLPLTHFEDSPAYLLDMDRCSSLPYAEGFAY
Sequence of ELF4 (Q99607 whole entry): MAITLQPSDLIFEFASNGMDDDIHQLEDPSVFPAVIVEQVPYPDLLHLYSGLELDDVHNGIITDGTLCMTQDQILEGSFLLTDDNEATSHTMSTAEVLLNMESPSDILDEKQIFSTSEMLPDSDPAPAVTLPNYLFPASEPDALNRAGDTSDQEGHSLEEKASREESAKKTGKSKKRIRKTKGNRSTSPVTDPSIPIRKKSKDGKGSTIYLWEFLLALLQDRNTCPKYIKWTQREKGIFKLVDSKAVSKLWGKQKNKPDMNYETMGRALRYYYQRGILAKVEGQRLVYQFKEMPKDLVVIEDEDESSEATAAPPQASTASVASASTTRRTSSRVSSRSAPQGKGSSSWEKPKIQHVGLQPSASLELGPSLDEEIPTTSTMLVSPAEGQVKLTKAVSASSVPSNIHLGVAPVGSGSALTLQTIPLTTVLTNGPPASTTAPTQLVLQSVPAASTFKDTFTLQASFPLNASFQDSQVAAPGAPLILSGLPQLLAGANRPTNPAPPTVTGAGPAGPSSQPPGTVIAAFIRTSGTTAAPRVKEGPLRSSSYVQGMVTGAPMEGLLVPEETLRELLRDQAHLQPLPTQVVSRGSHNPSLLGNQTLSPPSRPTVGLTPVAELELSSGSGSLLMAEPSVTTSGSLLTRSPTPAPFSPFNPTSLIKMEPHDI
Sequence of CRX (O43186 whole entry): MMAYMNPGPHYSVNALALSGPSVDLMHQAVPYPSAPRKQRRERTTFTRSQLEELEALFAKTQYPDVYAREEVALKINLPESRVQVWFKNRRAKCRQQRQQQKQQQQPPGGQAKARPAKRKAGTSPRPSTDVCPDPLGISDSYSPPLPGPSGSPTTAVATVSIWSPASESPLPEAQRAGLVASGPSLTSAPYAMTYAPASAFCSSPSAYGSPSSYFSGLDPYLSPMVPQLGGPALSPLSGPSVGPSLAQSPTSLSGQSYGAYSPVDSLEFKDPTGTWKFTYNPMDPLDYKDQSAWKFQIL

Sequence: ATCTTG
- binding signal [1]: 1.33 fold enrichment (6-mer frequency, TF over GST control)
- binding signal [2]: 1.2 fold enrichment (6-mer frequency, TF over GST control)
- binding signal [3]: 1.43 fold enrichment (6-mer frequency, TF over GST control)
- binding signal [4]: 1.39 fold enrichment (6-mer frequency, TF over GST control)
- binding signal [5]: 1.33 fold enrichment (6-mer frequency, TF over GST control)
- binding signal [6]: 1.39 fold enrichment (6-mer frequency, TF over GST control)
- binding signal [7]: 1.35 fold enrichment (6-mer frequency, TF over GST control)
- binding signal [8]: 1.5 fold enrichment (6-mer frequency, TF over GST control)
- binding signal [9]: 1.54 fold enrichment (6-mer frequency, TF over GST control)
- binding signal [10]: 1.25 fold enrichment (6-mer frequency, TF over GST control)
- binding signal [11]: 1.29 fold enrichment (6-mer frequency, TF over GST control)
- binding signal [12]: 1.31 fold enrichment (6-mer frequency, TF over GST control)
- binding signal [13]: 1.33 fold enrichment (6-mer frequency, TF over GST control)
- binding signal [14]: 1.27 fold enrichment (6-mer frequency, TF over GST control)
- binding signal [15]: 1.24 fold enrichment (6-mer frequency, TF over GST control)
- binding signal [16]: 1.23 fold enrichment (6-mer frequency, TF over GST control)
- binding signal [17]: 1.37 fold enrichment (6-mer frequency, TF over GST control)
- binding signal [18]: 1.18 fold enrichment (6-mer frequency, TF over GST control)
